Shown are actives, neighbours in structure and some others; about 2.4% of the full set was active somewhere.
Pol kappa inh – inhibitors of human DNA polymerase kappa; Q9UBT6; purified Pol kappa, fluorescent DNA synthesis assay, 10 min; Potency, µM (doses to about 107 µM), inactives show at the highest dose activity, negative = inhibition, usual class: inhibitors; 400,000 tested, 0.53% active; AID 588579; further: on the % scale 0 is the no-effect control and ±100 the full control effect
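Inhibition of 10 nM Pol kappa is measured by a fluorescent read-out at 0 and 10 min following addition of 50 nM substrate (final), with a 15-min room-temperature compound preincubation.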
POLI inh – blocks human DNA polymerase iota activity; Q9UNA4; Pol iota fluorescent replication assay, 10 min; 390,000 tested, 1% active; Potency, µM (series often up to 115 µM), for the others: at the top dose activity, negative = inhibition, most hits filed as inhibitors
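Pol iota at 10 nM preincubated 15 min with compounds at room temperature; reaction started with fluorescent substrate, 50 nM final. Fluorescence read kinetically at 0 and 10 min; buffer-only wells as negative control.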
FEN1 inhibitor – inhibitors of human flap endonuclease 1; 390,000 tested, 0.35% active; Recombinant FEN1 flap cleavage, fluorescence, 15 min; Potency, µM (highest dose often 114 µM), without a hit: at the top dose activity change, negative = inhibition, hits mostly inhibitors; AID 588795; P39748; further: on the % scale 0 is the no-effect control and ±100 the full control effect; nearly all actives have a fitted effect of over 65% in size
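Concentration–response screening of FEN1 (10 nM): 15 min compound preincubation at room temperature, reaction started with 50 nM substrate and read at 0 and 15 min. Corrected, normalized data were fitted by a four-parameter Hill equation.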
Tb PGK inh – inhibitors of T. brucei phosphoglycerate kinase; 380,000 tested, 0.043% active; AID 602233; Potency, µM (series often up to 57.5 µM), for inactives: top-dose activity change, negative = inhibition, actives largely listed as inhibitors; PGK/GAPDH coupled, Kinase-Glo luminescence, 60 min; further: on the % scale 0 is the no-effect control and ±100 the full control effect; nearly all actives have a fitted effect of over 60% in size
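Recombinant glycosomal PGK reaction used 1,3-bisphosphoglycerate generated in-well by GAPDH (100nM final) in 100mM TEA pH 7.6, 5mM MgCl2, 0.01% Tween-20. After 60 minutes at room temperature, ATP was read by Kinase-Glo Plus luminescence end-point.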
Pol eta inh – inhibitors of human DNA polymerase eta; Potency, µM (titrated, usually from 114 µM), for inactives: at the highest dose activity change, negative = inhibition, hits mostly inhibitors; 390,000 tested, 1.2% active; AID 588591; recombinant Pol eta, fluorescent DNA replication assay; further: on the % scale 0 is the no-effect control and ±100 the full control effect
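Pol eta (10 nM) was preincubated with compounds for 15 min at room temperature, after which fluorescent replication substrate (50 nM final) was added to start the reaction. Fluorescence was read kinetically at 0 and 10 min.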
POLB inh – DNA polymerase beta (human) inhibition | Pol beta primer extension/strand displacement, fluorescence kinetic | Potency, µM (top dose mostly 114 µM), inactives show top-dose activity change, negative = inhibition, actives largely listed as inhibitors | 340,000 tested, 1.3% active | AID 485314; further: on the % scale 0 is the no-effect control and ±100 the full control effect
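Homogeneous kinetic assay of primer extension and strand displacement by 10 nM Pol beta, preincubated 15 min at room temperature with compound before 50 nM substrate (final) was added. Read at 0 and 10 min; four-parameter Hill fit.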
* = called active by the depositor; [ ] = another dose, or the depositor's remark. The call rests on the fitted dose curve; in most records, active means well fitted curve in the direction sought with a large enough effect; inconclusive means small, poorly fitted or top-dose-only effect, or another doubt; inactive means no such curve, though single readings can be large; an effect the other way counts as inactive or inconclusive. Potency means the concentration at half of the fitted maximal effect.

COc1cc(NC(=O)c2ccccc2)c(OC)cc1NC(=O)CSc1[nH]c(=O)cc(C)c1C#N was read as Pol kappa inh 2%, POLI inh -4%, FEN1 inhibitor 11%, Tb PGK inh 5%, Pol eta inh -22% and POLB inh inconclusive.
`O=C(NCc1ccco1)c1cccn2c(=O)c3cc4ccccc4cc3nc12` gave POLB inh 14µM*.
COc1ccc2[nH]c3nc(SCc4nnc(-c5ccccc5)o4)nnc3c2c1 was read as Pol kappa inh -12%, POLI inh 8%, FEN1 inhibitor 1%, Tb PGK inh -5%, Pol eta inh -32% and POLB inh 22µM*.
For c1ccc(-c2nc3ccccc3o2)nc1 the results were Pol kappa inh -10%, POLI inh 8%, FEN1 inhibitor -4%, Tb PGK inh -3%, Pol eta inh -11% and POLB inh 2%.
Cc1cc(=O)[nH]c(SCC(=O)Nc2ccc(S(N)(=O)=O)cc2)n1 was read as Pol kappa inh inconclusive, POLI inh 40µM*, FEN1 inhibitor 12%, Tb PGK inh -3%, Pol eta inh 20µM* and POLB inh inconclusive.
Screening Cc1cc(=O)c2c(O)c3c(O)cc(O)c4c5c(O)cc(O)c6c(O)c7c(=O)cc(C)c8c1c2c(c34)c(c65)c78 returned Pol kappa inh 10µM*.
Screening N#CC(=C(\N)Sc1ccccc1N)/C(C#N)=C(/N)Sc1ccccc1N returned Pol kappa inh -18%[60.1 µM], POLI inh 0%[58.9 µM], Pol eta inh -7%[57.1 µM] and POLB inh 14%[57.1 µM].
For CC(C)C[C@H](NC(=O)CNC(=O)[C@H](C)NC(=O)[C@H](CC(C)C)NC(=O)[C@H](CCCNC(=N)N)NC(=O)[C@H](Cc1cnc[nH]1)NC(=O)[C@@H](NC(=O)[C@@H](NC(=O)[C@@H]1CSSC[C@H](NC(=O)[C@@H](N)CO)C(=O)N[C@@H](CC(N)=O)C(=O)N[C@@H]([C@@H](C)O)C(=O)N[C@@H](C)C(=O)N[C@@H]([C@@H](C)O)C(=O)N1)C(C)C)[C@@H](C)O)C(=O)N[C@@H](CC(C)C)C(=O)N[C@@H](CO)C(=O)N[C@@H](CCCNC(=N)N)C(=O)N[C@@H](CO)C(=O)NCC(=O)NCC(=O)N[C@H](C(=O)N[C@H](C(=O)N[C@@H](CCCCN)C(=O)N[C@@H](CC(=O)O)C(=O)N[C@@H](CC(N)=O)C(=O)N[C@@H](Cc1ccccc1)C(=O)N[C@H](C(=O)N1CCC[C@H]1C(=O)N[C@H](C(=O)N[C@@H](CC(N)=O)C(=O)N[C@H](C(=O)NCC(=O)N[C@@H](CO)C(=O)N[C@@H](CCCCN)C(=O)N[C@@H](C)C(=O)N[C@@H](Cc1ccccc1)C(N)=O)C(C)C)[C@@H](C)O)C(C)C)C(C)C)C(C)C the results were Pol kappa inh -4%[60.1 µM].
For CC(CCc1ccco1)NC(=O)CCc1nnc2ccc(NCc3ccc(Cl)cc3)nn12 (configuration not stated) the results were Pol kappa inh 79µM*, POLI inh 25µM*, FEN1 inhibitor -35%, Tb PGK inh inactive, Pol eta inh -2% and POLB inh 40%.
CCn1nc(CC(=O)Nc2ccc(-n3cnnn3)c(OC)c2)c2ccccc2c1=O was read as Pol kappa inh -21%, POLI inh 1%, FEN1 inhibitor -1%, Tb PGK inh -12%, Pol eta inh inconclusive and POLB inh 32µM*.
Screening CCc1ccc(CNC(=O)CCc2c(C)nn(-c3ccc(N4CCCC4)nn3)c2C)cc1 returned Pol kappa inh 25%, POLI inh 11%, FEN1 inhibitor 20%, Tb PGK inh 2%, Pol eta inh 0% and POLB inh 0%.
For COc1ccc2nc(N/C(N)=N/C(=S)Nc3c(C)cccc3C)nc(C)c2c1 the results were Pol kappa inh 14%, POLI inh -10%, FEN1 inhibitor 32µM*, Tb PGK inh -16%, Pol eta inh -15% and POLB inh -7%.
CC1=NN(c2ccccc2)C(=O)C1C(=S)SC1CC(=O)NC1=O (configuration not stated) was read as Tb PGK inh -5% and Pol eta inh -2%.
Screening Cc1cccc(CNc2ncnc3ccc(-c4ccc5c(c4)OCO5)cc23)c1 returned Pol kappa inh inconclusive, POLI inh -12%, FEN1 inhibitor inconclusive, Tb PGK inh -9% and Pol eta inh -8%.
Screening C=C(CCC(=O)c1ccccc1)C(=O)c1ccccc1 returned Pol kappa inh 4%, POLI inh inconclusive, FEN1 inhibitor -18%, Tb PGK inh -4%, Pol eta inh 16µM* and POLB inh inconclusive.
For CC(C)C(=O)Nc1ccc(C(=O)NNC(=O)C(c2ccccc2)c2ccccc2)cc1 the results were Pol kappa inh -16%, POLI inh 79µM*, FEN1 inhibitor 6%, Tb PGK inh -1%, Pol eta inh -10% and POLB inh inconclusive.
`COc1cc(COCC(O)CN2CCN(CCN3C(=O)c4cccc5cccc(c45)C3=O)CC2)cc(OC)c1OC` (configuration not stated) gave Pol kappa inh 1%, POLI inh -20%, FEN1 inhibitor inconclusive, Tb PGK inh -2%, Pol eta inh -17% and POLB inh -5%.

Source: PubChem BioAssay
